# Laboratory results taken from PubChem BioAssay AID720690 (Broad Institute, 2013).
# Entries with a potency or affinity are not part of this list. Activity calls are given as the source filed them.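 The calls were made as follows: active = every repeat run showing a signal drop whose fitted half-maximal concentration is at most twice the top tested concentration; inconclusive = repeat runs disagree, or flat partial drop, or poor fit; inactive = the rest.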
# Assay: HEK293T cytotoxicity, dose response, cytotoxicity control for miR-122 modulator project, cell-based, activator set, cherry-pick (AID 720690)
# Settings: HEK293T viability, CellTiter-Glo luminescence, 48 h; series mostly up to 26 µM
row,SMILES,outcome
1,CN(C)CCCN(C(=O)CCc1ccccc1)c1nc2ccc(Br)cc2s1,inactive
2,COC(=O)C[C@H]1CC[C@H]2[C@@H](COc3ccc(NC(=O)Nc4c(C)noc4C)cc3C(=O)N2C)O1,inactive
3,C[C@@H]1CN([C@H](C)CO)S(=O)(=O)c2ccc(C3=CCCC3)cc2O[C@@H]1CN(C)C(=O)c1ccc(F)cc1,inactive
4,COc1ccc(N2CCN(C(=O)CSc3nnc(CNc4ccccc4)o3)CC2)cc1,inactive
5,CCNC(=O)Nc1ccc2c(c1)C(=O)N(C)[C@H]1CC[C@H](CC(=O)NCCN3CCCC3)O[C@@H]1CO2,inactive
6,CC(=O)Nc1ccc2c(c1)C(=O)N(C)[C@@H]1CC[C@H](CC(=O)NC3CCCCC3)O[C@H]1CO2,inactive
7,CN1C(=O)c2cc(NC(=O)c3cccc(C(F)(F)F)c3)ccc2OC[C@@H]2O[C@@H](CC(=O)NCCN3CCCC3)CC[C@@H]21,inactive
8,CCCCN(CCCC)C(=O)CN(C)S(=O)(=O)c1ccc2c(c1)n(C)c(=O)c(=O)n2C,inactive
9,CN1C(=O)c2cc(NC(=O)c3cccc(F)c3)ccc2OC[C@H]2O[C@H](CC(=O)O)CC[C@@H]21,inactive
10,CC(C)C(=O)Nc1ccc2c(c1)C(=O)N(C)[C@H]1CC[C@H](CC(=O)Nc3cccc(F)c3)O[C@@H]1CO2,inactive
11,COc1ccc(S(=O)(=O)N(C)C[C@@H]2Oc3cc(-c4cccc(F)c4)ccc3S(=O)(=O)N([C@H](C)CO)C[C@H]2C)cc1,inactive
12,COc1ccc(-c2c(C(C)=O)c(C)nc3sc4c(c23)NC(c2ccccc2)NC4=O)cc1 (centres undefined),inactive
13,CCC(=O)N1[C@H](CO)[C@@H](c2ccccc2)[C@@H]1CN(CC)C(=O)c1cccc(F)c1,inactive
14,O=C(N[C@H]1CC[C@H](CCn2cc(C3(O)CCCC3)nn2)O[C@H]1CO)c1ccccc1F,inactive
15,Nc1ccc(Oc2ccc(Br)cc2)cc1,inactive
16,C/C=C/c1ccc([C@H]2[C@@H](CO)N(Cc3ccccn3)[C@H]2CNC(=O)CC)cc1,inactive
17,Cc1ccnc(Nc2nc(-c3c(C)nc4sccn34)cs2)c1,inactive
18,CO[C@@H]1CN(C)C(=O)c2cc(NC(=O)c3cccc(Oc4ccccc4)c3)ccc2OC[C@H](C)NC[C@@H]1C,inactive
19,CN(C)CCNC(=O)C1CC(=O)N(c2ccc(F)c(Cl)c2)C1 (centres undefined),inactive
20,COc1nnc(-c2ccc(N3CCOCC3)c(NC(=O)c3ccccc3)c2)c2ccccc12,inactive

row,SMILES,outcome
1,COc1ccc(NC(=O)COC(=O)CCCc2c[nH]c3ccccc23)cc1,inactive
2,C[C@@H]1CN([C@H](C)CO)S(=O)(=O)c2ccc(C3=CCCC3)cc2O[C@@H]1CN(C)C(=O)Cc1ccncc1,inactive
3,CNC(=O)C[C@H]1CC[C@H]2[C@H](COc3ccc(NC(=O)c4cccc(OC)c4)cc3C(=O)N2C)O1,inactive
4,CCC(=O)N1C[C@H]2[C@@H](c3ccccc31)[C@H](CO)N2C(=O)Nc1ccccc1F,inactive
5,COc1cccc(CNC(=O)C[C@H]2CC[C@@H]3[C@@H](COc4ccc(NC(C)=O)cc4C(=O)N3C)O2)c1,inactive
6,CO[C@H]1CN(C)C(=O)c2cc(NC(=O)c3cccc(Oc4ccccc4)c3)ccc2OC[C@@H](C)NC[C@H]1C,inactive
7,CCCNC(=O)C[C@H]1CC[C@@H]2[C@@H](COc3ccc(NC(=O)c4ccc(C(F)(F)F)cc4)cc3C(=O)N2C)O1,inactive
8,CN(C[C@H]1N[C@@H](CO)[C@@H]1c1ccc(C2=CCCC2)cc1)C(=O)c1ccccn1,inactive
9,C/C=C/c1ccc2c(c1)O[C@H](CN(C)C(=O)c1cnccn1)[C@H](C)CN([C@H](C)CO)S2(=O)=O,inactive
10,CNC(=O)C[C@H]1CC[C@@H]2[C@@H](COc3ccc(NC(=O)C(C)C)cc3C(=O)N2C)O1,inactive
11,CCN(C[C@H]1[C@H](c2ccccc2)[C@H](CO)N1C(=O)COC)S(C)(=O)=O,inactive
12,COC(=O)C[C@@H]1CC[C@@H]2[C@@H](COc3ccc(NC(=O)c4cscn4)cc3C(=O)N2C)O1,inactive
13,CN1C(=O)c2cc(NC(=O)Nc3cccc(Cl)c3)ccc2OC[C@H]2O[C@H](CC(=O)NCCc3ccncc3)CC[C@H]21,inactive
14,CC(C)CC#Cc1ccc2c(c1)O[C@H](CN(C)C(=O)c1cnccn1)[C@H](C)CN([C@H](C)CO)S2(=O)=O,inactive
15,CN1C(=O)c2cc(NC(=O)c3cccc(F)c3)ccc2OC[C@H]2O[C@H](CC(=O)N3CCc4ccccc4C3)CC[C@H]21,inactive
16,CCNC(=O)Nc1ccc2c(c1)C(=O)N(C)[C@H]1CC[C@H](CC(=O)Nc3cccc(F)c3)O[C@@H]1CO2,inactive
17,CN1C(=O)c2cc(NC(=O)Nc3ccccc3Cl)ccc2OC[C@H]2O[C@H](CC(=O)O)CC[C@@H]21,inactive
18,CC(C)c1ccc(CNC(=O)CSCC(=O)Nc2ccc3ccccc3c2)cc1,inactive
19,COc1cccc(C(=O)Nc2ccc3c(c2)C(=O)N(C)[C@H]2CC[C@H](CC(=O)NCc4ccc(F)cc4)O[C@@H]2CO3)c1,inactive
